Source: PubChem
CHX counter: counter-screen hit for Shiga toxin inhibitors, cycloheximide; max response, %; cell reporter, cycloheximide protein synthesis inhibition counterscreen; actives 12% (n = 300,000); AID 2314; in the data active = max response mostly above about 13%, no sharp cut-off; inactive = mostly below about 14%; note: read at 38.3 µM for the half of the compounds with a filed dose; 0% is about no effect
SARS PLpro yeast: blocks SARS-CoV papain-like protease in a yeast assay. AID 485353. S. cerevisiae expressing SARS-CoV PLpro, growth rescue. actives 0.19% (n = 330,000). Potency, µM (titrated, usually from 32.9 µM), without a hit: top-dose activity, positive = growth rescue, most hits filed as activators; note: potency is the fitted concentration of half-maximal effect; 0% is about no effect; nearly all actives have a fitted effect of over 55% in size
Tb PYK inh: blocks Trypanosoma brucei pyruvate kinase; Q57TT1; TbPYK enzyme, Kinase-Glo Plus ATP luminescence, 45 min; Potency, µM (highest dose often 76.8 µM), inactives show top-dose activity, negative = inhibition, usual class: inhibitors; actives 0.12% (n = 410,000); active = well fitted curve in the direction sought with a large enough effect; an effect the other way counts as inactive or inconclusive; note: potency is the fitted concentration of half-maximal effect; % is set by controls: 0 for no effect and ±100 for the full control effect; nearly all actives have a fitted effect of over 50% in size
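Readout: single end-point luminescence (Kinase-Glo Plus, 10 min). Reaction conditions were TbPYK/substrate plus 130 uM ADP, 45 min at RT, pH 7.2 TEA buffer. No-enzyme wells served as controls, and data were normalized before concentration-response fitting.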
NS1 function inh: inhibitors of influenza NS1 protein function; AID 2326; Potency, µM (highest dose often 46.1 µM), for the others: at the top dose activity, positive = more growth; actives 0.4% (n = 270,000); note: potency is the fitted concentration of half-maximal effect; actives are rising curves; nearly all actives have a fitted effect of over 50% in size
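Growth recovery, yeast-based: influenza A NS1 expressed in S. cerevisiae causes slow growth, and suppressors are detected by OD600. The parent strain without NS1 is used as positive control.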
LmPK inhibitor: LmPK (Leishmania mexicana) enzyme inhibition | actives 0.37% (n = 290,000) | AID 1721 | Potency, µM (highest dose often 57.5 µM), without a hit: top-dose activity change, negative = inhibition, most hits filed as inhibitors | purified LmPK, Kinase-Glo ATP luminescence, 1 h; active = well fitted curve in the direction sought with a large enough effect; an effect the other way counts as inactive or inconclusive; note: potency is the fitted concentration of half-maximal effect; % is set by controls: 0 for no effect and ±100 for the full control effect
Target sequence (Q27686 whole entry, looked up): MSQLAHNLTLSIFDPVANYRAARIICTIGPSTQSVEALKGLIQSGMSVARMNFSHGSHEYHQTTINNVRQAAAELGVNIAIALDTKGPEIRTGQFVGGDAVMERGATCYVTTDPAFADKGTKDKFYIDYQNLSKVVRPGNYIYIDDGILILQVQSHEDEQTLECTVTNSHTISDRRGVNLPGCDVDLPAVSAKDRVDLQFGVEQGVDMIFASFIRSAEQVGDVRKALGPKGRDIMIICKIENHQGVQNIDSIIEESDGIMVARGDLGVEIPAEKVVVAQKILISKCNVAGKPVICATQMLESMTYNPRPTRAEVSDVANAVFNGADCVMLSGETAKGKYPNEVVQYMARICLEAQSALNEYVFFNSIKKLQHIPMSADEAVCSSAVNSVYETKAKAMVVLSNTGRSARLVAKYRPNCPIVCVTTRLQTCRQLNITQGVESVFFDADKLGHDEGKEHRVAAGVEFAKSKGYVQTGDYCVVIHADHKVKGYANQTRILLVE
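ATP generated from ADP (0.1 mM) and PEP (0.5 mM) by 0.1 nM LmPK over 1 h at room temperature (pH 7.2 imidazole buffer) was detected by coupled luciferase luminescence. Values were normalized to uninhibited and no-enzyme wells.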
Shiga inhibitor: Shiga toxin inhibition | inhibition, % at 38.7 µM | Vero cells, Shiga toxin protein synthesis inhibition reporter | actives 9.2% (n = 290,000); in the data active = inhibition mostly above about 28%, no sharp cut-off; inactive = mostly below about 43%; note: 0% is about no effect
* = called active by the depositor; u = inconclusive; x = no result shown; + = active, no number; [ ] = remark or other dose. The sample as a whole holds a higher share of hits than the screen did. Unless noted, calls come from the whole dose curve.

SMILES	CHX counter	SARS PLpro yeast	Tb PYK inh	NS1 function inh	LmPK inhibitor	Shiga inhibitor
Cc1cccc(C)c1NC(=O)C(=O)c1cn(C)c2ccccc12	10	1%	4%	x	8%	26
O=C(/C=C\c1ccco1)Nc1nc(-c2ccccc2)cs1	71*	-49%	2%	24%	2%	78*
CON(C)C(=O)Nc1ccc(Br)c(Cl)c1	27*	x	x	x	x	54*
O=C(Nc1ccc(Cl)c(Cl)c1)c1ccccc1	x	1%	0%	x	x	x
COC(=O)c1ccc(CSc2nc(-c3ccccc3)cs2)o1	22*	-1%	-9%	-16%	-3%	45
COc1ccc(O)cc1	x	-7%	-6%	x	x	x
O=C1/C(=C/c2cccs2)CCC/C1=C\c1cccs1	39*	-3%	-3%	-12%	-12%	108*
O=C(COC(=O)c1ccc([N+](=O)[O-])o1)NC1CCCc2ccccc21 (stereo not drawn)	x	13%	6%	x	x	x
COc1cc2c(cc1OC)C(COc1ccc(C(C)C)cc1)N(C(=O)COc1ccccc1)CC2 (stereo not drawn)	x	x	1%	x	x	x
Cc1noc(NS(=O)(=O)c2ccc(NS(=O)(=O)c3ccc(C(C)(C)C)cc3)cc2)c1C	x	x	0%	x	x	x
O=C(Nc1nnc(C2CC2)s1)c1ccco1	29*	0%	1%	x	u	107*
COc1cc2ccccc2cc1C(=O)Nc1cc(C)ccn1	42*	-10%	4%	-28%	-9%	104*
Cc1ccc(/C=N/n2c(-c3cccnc3)n[nH]c2=S)o1	7	0%	u	-3%	13%	24
Cc1cccc(OCC(=O)Nc2cccc(OCc3cc(=O)n4cccc(C)c4n3)c2)c1	x	x	-5%	x	x	x
Cc1ccc2[nH]c(=O)c(CN(Cc3ccccc3)C(=S)NCCCN(C)C)cc2c1	26*	1%	-6%	-35%	16µM*	48*
C(=N\n1cnnc1)/c1nc2ccccc2[nH]1	-3	-11%	1%	21%	-1%	-7
Cc1ccc(NC(=O)Nc2ccc(F)c(Cl)c2)cc1	30*	-2%	-11%	-41%	-2%	82*
COc1cc(/C=N\NC(=O)c2ccc(Cn3nc([N+](=O)[O-])c(Cl)c3C)o2)ccc1O	-2	7%	-10%	16%	4%	-8
C=C(C)CCC(C)N1CCC(n2nccc2NC(=O)CCOc2ccccc2)CC1 (stereo not drawn)	-1	14%	2%	2%	0%	-5
CCOc1ccccc1NC(=O)CN1C(=O)C(C)SC(C)C1=O (stereo not drawn)	-1	-3%	3%	x	4%	-7
CCCOc1ccc2c(CC)cc(=O)oc2c1C	11*	-3%	-15%	-5%	-10%	31
COc1cc2c(cc1NC(=O)COC(=O)Cn1cnc3ccccc31)oc1ccccc12	36*	-31%	0%	-55%	5%	79*
CCN1CCN(c2ncnc3c2cnn3-c2cccc(C)c2)CC1	x	x	-2%	x	x	x
CCn1nc(C(=O)OCC(=O)c2cc(C)n(Cc3cccs3)c2C)c2ccccc2c1=O	72*	0%	-3%	-6%	-4%	66*
COc1ccc(NC(=O)CCNC(=O)c2ccccc2Cl)cc1OC	5	-1%	-10%	4%	6%	-6
SMILES	CHX counter	SARS PLpro yeast	Tb PYK inh	NS1 function inh	LmPK inhibitor	Shiga inhibitor
COc1ccc(/C=N/OC(=O)Nc2ccccc2)cc1[N+](=O)[O-]	33*	-28%	4%	-14%	-11%	+
COc1ccc(C(=O)Nc2ccc(Cl)cc2C(=O)NCc2ccco2)cc1	14*	-1%	0%	13%	6%	21
O=C(c1cnn(C(=O)c2ccco2)c1)c1cc(F)ccc1O	x	0%	2%	x	x	x
O=C(CSc1nnc(NC(=O)C2CC2)s1)Nc1ccccc1Cl	-3	0%	0%	0%	0%	-2
O=C(Oc1cccc2cccnc12)c1ccco1	-4	-57%	-9%	-5%	3%	14
COc1ccc(-c2nc3c(C)cc(Br)cn3c2Cc2cccc(Cl)c2)cc1OC	x	x	-3%	x	x	x
O=C(COc1ccc(Br)cc1Cl)c1ccc[nH]1	38*	-5%	7%	x	-7%	69*
